According to PubChem BioAssay (Tox21):
Results filed as inconclusive are left out. Where a call stands in place of a potency, no number is given. Activity calls are given as the source filed them. Calls follow the shape of the full dose curve.

Target: Acetylcholinesterase (Homo sapiens) (UniProt P22303)
Assay: Acetylcholinesterase (AChE) small molecule antagonists: colormetric cell-based qHTS assay (AID 1347395); also: nearly all actives have a fitted effect of over 30% in size
Settings: SH-SY5Y cells AChE activity, colorimetric (Ellman); series mostly up to 115 µM
Summary of the method: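 Quantitative HTS in attached SH-SY5Y cells: 30 min compound exposure, then 90 min with acetylthiocholine and DTNB at 37 C; colour from thiocholine reports AChE activity.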

Sequence of Acetylcholinesterase (Homo sapiens) (P22303 whole entry, looked up): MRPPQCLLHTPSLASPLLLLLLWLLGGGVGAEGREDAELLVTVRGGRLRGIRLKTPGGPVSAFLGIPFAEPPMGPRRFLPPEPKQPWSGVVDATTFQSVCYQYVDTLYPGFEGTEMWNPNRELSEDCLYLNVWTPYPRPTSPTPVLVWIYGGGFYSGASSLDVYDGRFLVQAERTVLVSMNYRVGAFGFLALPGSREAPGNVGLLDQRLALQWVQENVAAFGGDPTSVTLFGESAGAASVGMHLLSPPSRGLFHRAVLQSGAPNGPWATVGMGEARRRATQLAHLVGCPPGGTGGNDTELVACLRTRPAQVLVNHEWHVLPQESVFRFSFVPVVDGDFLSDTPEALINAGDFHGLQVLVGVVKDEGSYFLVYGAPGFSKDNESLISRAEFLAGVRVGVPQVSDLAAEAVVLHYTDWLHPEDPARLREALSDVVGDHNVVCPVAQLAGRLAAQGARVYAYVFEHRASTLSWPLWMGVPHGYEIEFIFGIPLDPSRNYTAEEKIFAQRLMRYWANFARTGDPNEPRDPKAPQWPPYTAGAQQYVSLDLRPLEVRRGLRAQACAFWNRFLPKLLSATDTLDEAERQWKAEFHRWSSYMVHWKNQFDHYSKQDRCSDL

With `CO[C@H]1C=CO[C@@]2(C)Oc3c(C)c(O)c4c(O)c(c5c(c4c3C2=O)=NC2(CCN(CC(C)C)CC2)N=5)NC(=O)/C(C)=C\C=C/[C@H](C)[C@H](O)[C@@H](C)[C@@H](O)[C@@H](C)[C@H](OC(C)=O)[C@@H]1C` as the compound, how does the Potency read?
Its Potency is “inactive”.

`CC(=O)Nc1cccc(O)c1` was tested. Which Potency did it give?
Its Potency is “inactive”.

Which Potency does the source give for `CC(=O)OCC(=O)[C@@]1(O)CC[C@H]2[C@@H]3CCC4=CC(=O)C=C[C@]4(C)[C@H]3[C@@H](O)C[C@@]21C` here?
Its Potency is “inactive”.

`N#Cc1ccc(C(=O)O)cc1` was tested. Which Potency did it give?
The Potency was “inactive”.

For `CN(C)[C@@H]1C(=O)C(C(N)=O)=C(O)[C@@]2(O)C(=O)C3=C(O)c4c(O)cccc4C[C@H]3C[C@@H]12`, which Potency is on record?
Its Potency is “inactive”.

How did the Potency turn out when `O=c1oc(=O)c2cc3c(=O)oc(=O)c3cc12` was run?
Its Potency is “inactive”.

For `CCCCCCCCCCCCN1CCCC1=O`, which Potency is on record?
The Potency was “inactive”.

Which Potency does the source give for `COc1ccc(Nc2ccc(OC)cc2)cc1` here?
Its Potency is “inactive”.

With `COc1ccc([C@@H]2Sc3ccccc3N(CCN(C)C)C(=O)[C@@H]2OC(C)=O)cc1` as the compound, how does the Potency read?
Its Potency is “inactive”.

With `CC1=Nc2ccccc2C1(C)C` as the compound, how does the Potency read?
Its Potency is “inactive”.

`CC(C)(C(=O)c1cccnc1)c1cccnc1` was tested. Which Potency did it give?
The Potency was “inactive”.

With `OCCN1C[C@H](O)[C@@H](O)[C@H](O)[C@H]1CO` as the compound, how does the Potency read?
Its Potency is “inactive”.

For `c1ccc2ncccc2c1`, which Potency is on record?
Its Potency is “inactive”.

`CC(CN(CCN(CC(C)OCCO)CC(C)OCCO)CC(C)OCCO)OCCO` (stereo not given) was tested. Which Potency did it give?
Its Potency is “inactive”.

`CC(=O)CC(C)(C)C1CCCCC1` was tested. Which Potency did it give?
Its Potency is “inactive”.

How did the Potency turn out when `NCc1cccc(CN)c1` was run?
The Potency was “inactive”.

`CCC(=O)OCCc1ccccc1` was tested. Which Potency did it give?
The Potency was “inactive”.

How did the Potency turn out when `CCC(C)(O)CCCC(C)C` (stereo not given) was run?
Its Potency is “inactive”.

Which Potency does the source give for `Cc1c(-c2cccnc2)c2ccccc2n1CCCCC(=O)O` here?
The Potency was “inactive”.

Which Potency does the source give for `CCOC(=O)/C=C/C(=O)O` here?
The Potency was “inactive”.

How did the Potency turn out when `CC1=CC(C)(C)Nc2ccccc21` was run?
Its Potency is “inactive”.

With `NC(=O)Nc1nc2ccccc2[nH]1` as the compound, how does the Potency read?
Its Potency is “inactive”.

How did the Potency turn out when `O=Cc1ccccc1Cl` was run?
Its Potency is “inactive”.

How did the Potency turn out when `Fc1ccccc1[C@@H](F)COC1CCC(Nc2ncnc3[nH]ncc23)CC1` (stereo not given in full) was run?
The Potency was “inactive”.

Which Potency does the source give for `Cc1cc(Nc2ccc(O)cc2)ccc1N` here?
The Potency was “inactive”.

`O=C(O)CCC(=O)O` was tested. Which Potency did it give?
Its Potency is “inactive”.

How did the Potency turn out when `C=CCCC=C` was run?
Its Potency is “inactive”.

How did the Potency turn out when `O=[N+]([O-])C(CO)(CO)CO` was run?
The Potency was “inactive”.

How did the Potency turn out when `CC(=O)c1ccc2ccccc2c1` was run?
The Potency was “inactive”.

`O=C(O)c1ccccc1C(=O)O` was tested. Which Potency did it give?
Its Potency is “inactive”.

For `CC(C)CC(C)O` (stereo not given), which Potency is on record?
The Potency was “inactive”.

For `Nc1ccc(S(=O)(=O)Nc2ccc(Cl)nn2)cc1`, which Potency is on record?
The Potency was “inactive”.

`ONc1ccccc1` was tested. Which Potency did it give?
The Potency was “inactive”.

Which Potency does the source give for `CC(=O)CC(=O)Nc1ccccc1C` here?
Its Potency is “inactive”.

How did the Potency turn out when `CC(C)C(=O)c1ccccc1` was run?
Its Potency is “inactive”.

`O=[N+]([O-])c1cccc(S(=O)(=O)O)c1` was tested. Which Potency did it give?
Its Potency is “inactive”.

How did the Potency turn out when `CC(=O)N1C[C@H](O)C[C@H]1C(=O)O` was run?
Its Potency is “inactive”.

`CC(=O)OCC(=O)[C@H]1CC[C@H]2[C@@H]3CCC4=CC(=O)CC[C@]4(C)[C@H]3CC[C@]12C` was tested. Which Potency did it give?
Its Potency is “inactive”.

For `O=C(O)CC(C(=O)O)S(=O)(=O)O` (stereo not given), which Potency is on record?
Its Potency is “inactive”.

Which Potency does the source give for `O=[N+]([O-])c1cccc(Cl)c1` here?
Its Potency is “inactive”.

Target: Acetylcholinesterase (Homo sapiens) (UniProt P22303)
Assay: Acetylcholinesterase (AChE) small molecule antagonists: enzyme-based qHTS assay (AID 1347397); also: nearly all actives have a fitted effect of over 55% in size
Settings: Potency: AChE enzyme activity inhibition; outcome: AChE enzyme activity inhibition; series mostly up to 115 µM
Summary of the method: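 Enzyme inhibition was scored from DTNB-detected thiocholine formed by recombinant human AChE acting on acetylthiocholine. The 30 min compound preincubation and 10 min substrate reaction were both run at room temperature, with DMSO as vehicle control.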

For `CO[C@H]1C=CO[C@@]2(C)Oc3c(C)c(O)c4c(O)c(c5c(c4c3C2=O)=NC2(CCN(CC(C)C)CC2)N=5)NC(=O)/C(C)=C\C=C/[C@H](C)[C@H](O)[C@@H](C)[C@@H](O)[C@@H](C)[C@H](OC(C)=O)[C@@H]1C`, which Potency is on record?
The Potency was “inactive”.

How did the Potency turn out when `CC(=O)Nc1cccc(O)c1` was run?
Its Potency is “inactive”.

`CC(=O)OCC(=O)[C@@]1(O)CC[C@H]2[C@@H]3CCC4=CC(=O)C=C[C@]4(C)[C@H]3[C@@H](O)C[C@@]21C` was tested. Which Potency did it give?
Its Potency is “inactive”.

`N#Cc1ccc(C(=O)O)cc1` was tested. Which Potency did it give?
Its Potency is “inactive”.

For `CN(C)[C@@H]1C(=O)C(C(N)=O)=C(O)[C@@]2(O)C(=O)C3=C(O)c4c(O)cccc4C[C@H]3C[C@@H]12`, which Potency is on record?
The Potency was “inactive”.

For `O=c1oc(=O)c2cc3c(=O)oc(=O)c3cc12`, which Potency is on record?
The Potency was “inactive”.

For `CCCCCCCCCCCCN1CCCC1=O`, which Potency is on record?
The Potency was “inactive”.

For `COc1ccc(Nc2ccc(OC)cc2)cc1`, which Potency is on record?
Its Potency is “inactive”.

How did the Potency turn out when `COc1ccc([C@@H]2Sc3ccccc3N(CCN(C)C)C(=O)[C@@H]2OC(C)=O)cc1` was run?
Its Potency is “inactive”.

Which Potency does the source give for `CC1=Nc2ccccc2C1(C)C` here?
The Potency was “inactive”.

Which Potency does the source give for `CC(C)(C(=O)c1cccnc1)c1cccnc1` here?
Its Potency is “inactive”.

`OCCN1C[C@H](O)[C@@H](O)[C@H](O)[C@H]1CO` was tested. Which Potency did it give?
The Potency was “inactive”.

How did the Potency turn out when `c1ccc2ncccc2c1` was run?
Its Potency is “inactive”.

Which Potency does the source give for `CC(CN(CCN(CC(C)OCCO)CC(C)OCCO)CC(C)OCCO)OCCO` (stereo not given) here?
Its Potency is “inactive”.

With `CC(=O)CC(C)(C)C1CCCCC1` as the compound, how does the Potency read?
Its Potency is “inactive”.

How did the Potency turn out when `NCc1cccc(CN)c1` was run?
Its Potency is “inactive”.

Which Potency does the source give for `CCC(=O)OCCc1ccccc1` here?
The Potency was “inactive”.

How did the Potency turn out when `CCC(C)(O)CCCC(C)C` (stereo not given) was run?
Its Potency is “inactive”.

With `Cc1c(-c2cccnc2)c2ccccc2n1CCCCC(=O)O` as the compound, how does the Potency read?
The Potency was “inactive”.

How did the Potency turn out when `CCOC(=O)/C=C/C(=O)O` was run?
Its Potency is “inactive”.

`CC1=CC(C)(C)Nc2ccccc21` was tested. Which Potency did it give?
The Potency was “inactive”.

For `NC(=O)Nc1nc2ccccc2[nH]1`, which Potency is on record?
Its Potency is “inactive”.

For `O=Cc1ccccc1Cl`, which Potency is on record?
Its Potency is “inactive”.

Which Potency does the source give for `Fc1ccccc1[C@@H](F)COC1CCC(Nc2ncnc3[nH]ncc23)CC1` (stereo not given in full) here?
The Potency was “inactive”.

How did the Potency turn out when `Cc1cc(Nc2ccc(O)cc2)ccc1N` was run?
The Potency was “inactive”.

For `O=C(O)CCC(=O)O`, which Potency is on record?
Its Potency is “inactive”.

For `C=CCCC=C`, which Potency is on record?
Its Potency is “inactive”.

Which Potency does the source give for `O=[N+]([O-])C(CO)(CO)CO` here?
Its Potency is “inactive”.

`CC(=O)c1ccc2ccccc2c1` was tested. Which Potency did it give?
Its Potency is “inactive”.

For `O=C(O)c1ccccc1C(=O)O`, which Potency is on record?
Its Potency is “inactive”.

With `CC(C)CC(C)O` (stereo not given) as the compound, how does the Potency read?
The Potency was “inactive”.

With `Nc1ccc(S(=O)(=O)Nc2ccc(Cl)nn2)cc1` as the compound, how does the Potency read?
The Potency was “inactive”.

`ONc1ccccc1` was tested. Which Potency did it give?
Its Potency is “inactive”.

Which Potency does the source give for `CC(=O)CC(=O)Nc1ccccc1C` here?
The Potency was “inactive”.

Which Potency does the source give for `CC(C)C(=O)c1ccccc1` here?
The Potency was “inactive”.

How did the Potency turn out when `O=[N+]([O-])c1cccc(S(=O)(=O)O)c1` was run?
The Potency was “inactive”.

For `CC(=O)N1C[C@H](O)C[C@H]1C(=O)O`, which Potency is on record?
The Potency was “inactive”.

How did the Potency turn out when `CC(=O)OCC(=O)[C@H]1CC[C@H]2[C@@H]3CCC4=CC(=O)CC[C@]4(C)[C@H]3CC[C@]12C` was run?
The Potency was “inactive”.

Which Potency does the source give for `O=C(O)CC(C(=O)O)S(=O)(=O)O` (stereo not given) here?
The Potency was “inactive”.

With `O=[N+]([O-])c1cccc(Cl)c1` as the compound, how does the Potency read?
The Potency was “inactive”.
